# Data taken from ChEMBL document CHEMBL3988442, “University of Dundee, Small-Polar-MMV Screening Library” (2021).
# About 13,000 (27%) of roughly 48,000 compounds showed an effect of 50% or more. This is one part of the list.
# System: Wolbachia pipientis
# Assay: Anti-Wolbachia Cell-Based Screen
# Type: functional
# Set-up: scale not given: in the data most compounds retested in dose-response had high values
# Details: 5 µM
row,Compound,Percent Effect [%]
1,COc1ccc(CNC(C)c2ccc3[nH]c(=O)[nH]c3c2)cc1 (centres undefined),1.768
2,CCNC(=O)N[C@H]1C[C@@H](Cc2cc(CN3CCCCC3)on2)C1(C)C,1.239
3,O=C(O)CCNC(=O)C1(c2cccc(Br)c2)CCOCC1,-13.76
4,Cn1cc(C(=O)CC2CCCN2C(=O)c2ccc(Cl)cn2)cn1 (centres undefined),-8.745
5,c1cncc(CN2CCC(c3n[nH]c(C4CC4)n3)CC2)c1,10.48
6,CCSc1nc(N)c(NC(=O)c2ccc(C)cc2)c(=O)[nH]1,-2.31
7,CN1CCOC(C)(C(=O)Nc2nc(C(C)(C)C)cs2)C1 (centres undefined),82.99
8,CN(C)C(=O)CO[C@H]1CN(Cc2ccsc2)[C@@H]2COC[C@H]12.O=C(O)C(F)(F)F,92.71
9,OC(CN(Cc1ccccc1)Cc1ccon1)c1cccs1 (centres undefined),-5.25
10,CCOCCCNC(=O)C1(C)CCC(=O)N1c1ccccc1F (centres undefined),110.1
11,O=C(Nc1ccccn1)C1CCN(Cc2cc3c(cc2O)OCO3)CC1,98.75
12,Cc1nc(CN2C(=O)C[C@@H]3[C@@H]2CCN3S(C)(=O)=O)cs1,77.62
13,CN(C)C1CCN(C(=O)CCc2cc(Br)cs2)CC1,1.097
14,CC(C)Cc1nnc(SCC(=O)O)n1-c1ccc(F)cc1F,1.309
15,O=C(O)C(F)(F)F.O=C1N(Cc2ccncc2)CCC12CCCN(c1ncc(F)cn1)C2 (centres undefined),97.96
16,O=C1N[C@@H]2CCN(C(=O)c3ccccc3)[C@@H]2C(=O)N1c1ccc(F)cc1,9.769
17,CN(Cc1cc2n(n1)CCN(C(=O)[C@H]1CCCO1)C2)Cc1nccs1,100.4
18,Cc1noc(C)c1CN1Cc2ccnn2CC(C(=O)NCC2CC2)C1.O=C(O)C(F)(F)F.O=C(O)C(F)(F)F (centres undefined),-16.43
19,Fc1ccc2[nH]c(CO[C@H]3CN(CC4CC4)C[C@H]3F)nc2c1,-6.025
20,CC(C)N(C)Cc1ncn2c1CN(CC(=O)N(C)C)CCC2,-4.555
21,Cc1noc(C)c1-c1cccc(CC2CCN(C(=O)CN)C2)n1 (centres undefined),128.9
22,Clc1ccccc1-c1nnc(CSCCN2CCOCC2)o1,-8.486
23,c1ccc2oc(N3CCn4c(nnc4C4CC4)C3)nc2c1,-3.429
24,COCC1CCN(S(=O)(=O)N2C[C@H](c3ccccc3)[C@@H](N)C2)CC1,-1.102
25,O=C(Cn1ccnc1)N1C[C@@H]2CC[C@H](Oc3ccc(Cl)cc3)[C@@H]2C1,109.7

row,Compound,Percent Effect [%]
1,O=C1CC(c2ccncc2)C2(CCN(CCO)CC2)N1 (centres undefined),-11.83
2,Cc1cccc2c1nc1n2[C@@H](CNC(=O)c2ccncc2)COC1,-9.503
3,O=C(NCC1CC2(CO1)CN(c1ncccn1)C2)C1CCC1 (centres undefined),124.3
4,CCn1c(CN2CCCC2)nnc1C1CCN(Cc2cc(C)no2)CC1,-0.1861
5,CCOc1ccccc1N(C)Cc1nccn1C,-5.564
6,CC(C)(C)Cc1noc2ncc(C(=O)N3CCSCC3)cc12,-2.131
7,Cc1cccc(NC(=O)N(CCC(F)(F)F)C[C@H](O)CO)c1,-5.672
8,CCc1ccccc1OC1CN(CC2CCOC2)C1 (centres undefined),1.155
9,Cn1ccnc1CN1CCC2(CC1)CCN(c1ccccc1)C2=O.O=C(O)C(F)(F)F,113.1
10,COc1ccc(C(=O)C2CCCN(c3cc(OC)ncn3)C2)c(C)c1 (centres undefined),-87.76
11,Cc1nc[nH]c1CN(Cc1ccc(F)cc1)C1CC(C)(C)NC(C)(C)C1,102.8
12,Cc1ncccc1O[C@H]1CCN(C(=O)Cc2cccs2)CC[C@@H]1O,6.577
13,CCc1n[nH]c(C2CN(CC(=O)N(C)Cc3ccco3)CCO2)n1 (centres undefined),-22.35
14,COc1nccnc1N1CCN(Cc2cccc(F)c2)C(=O)C1,-1.411
15,O=C(O)C(F)(F)F.c1cnc(N2CC3(CCN(CC4CCOC4)CC3)c3ccccc32)nc1 (centres undefined),-15.18
16,CCS(=O)(=O)N1CCC[C@]2(C(=O)N(C)C)CN(c3ncccn3)C[C@@H]2C1.O=C(O)C(F)(F)F,-12.08
17,O=C(CCc1cc(Cl)no1)N1CCCCC1CCN1CCOCC1 (centres undefined),-7.331
18,c1ccc(CN2CCCC(CNc3ncnc4c3CCNCC4)C2)cc1 (centres undefined),100.7
19,O=C(c1coc(-c2ccccc2)n1)N1CCCC1,6.616
20,Cc1ccccc1N1CCN(c2cc(N(C)C)ncn2)C(C)C1 (centres undefined),2.423
21,CN1CC(c2n[nH]c(=O)n2-c2cccc(Cl)c2)CC1=O (centres undefined),-17.26
22,OC(CN(Cc1ccccc1)Cc1cscn1)c1cccs1 (centres undefined),-27.1
23,CCc1cnc(N)nc1NCc1ccc(OC)c(OC)c1,-14.4
24,CC(=O)N1CCN(C2CCc3ccccc32)CC1 (centres undefined),10.52
25,Cc1[nH]c2ccccc2c1-c1ccnc(NCCN2CCOCC2)n1,0.04004

row,Compound,Percent Effect [%]
1,CC(C)c1cc(C(=O)N2CCCC(c3cc(=O)nc4n3CCC4)C2)no1 (centres undefined),118.8
2,Cn1cc(CN(C(=O)c2ccc3ncsc3c2)C2CC2)cn1,77
3,N#CCCN(Cc1cccnc1)C(=O)Cc1ccc(-n2cnnn2)cc1,-0.659
4,CC1(CCNC(=O)NCc2ccsc2)OCCO1,-10.92
5,COC(=O)C(C)CN(Cc1ccccc1)C(=O)CN1CCCNC1=O (centres undefined),-9.826
6,CC(C)N(C)Cc1cnc2n1CCN(Cc1ccco1)C2.O=C(O)C(F)(F)F.O=C(O)C(F)(F)F,165.9
7,N#Cc1cccc(N2CC3(CCN(C(=O)c4cccnc4)C3)CC2=O)c1.O=C(O)C(F)(F)F (centres undefined),6.163
8,Cc1ncc2c(n1)CN(c1ncnc3[nH]ccc13)CC2,103
9,O=C(c1cc2c(s1)CCOC2)N1CCCCC1Cn1cccn1 (centres undefined),96.86
10,COCC(=O)N1CCCC1c1nccnc1Nc1ncccn1 (centres undefined),112.6
11,COC(=O)CCN(C)C(=O)c1csc(Cc2ccccc2F)n1,117.5
12,O=C(C[S+]([O-])Cc1csc(C2CCCC2)n1)Nc1ccccc1 (centres undefined),0.09199
13,CN(CC(N)=O)S(=O)(=O)c1ccc(F)cc1Cl,0.3339
14,CCN1Cc2c(C(=O)NC(C)C)ncn2-c2ccccc2S1(=O)=O,-5.811
15,CCOCc1nc2c(c(N(C)Cc3snnc3C)n1)CCNCC2,2.794
16,Cc1ccc(CN2CCC3(CC2)C(=O)N(CC(C)C)CCN3C)o1.O=C(O)C(F)(F)F.O=C(O)C(F)(F)F,-29.49
17,O=C(O)C(F)(F)F.O=C(c1cnccn1)N1C[C@@H]2CCN(c3cnccn3)C[C@@H]2C1,21.49
18,NC(=O)C(NC(=O)c1cc(Br)c[nH]1)c1ccccc1 (centres undefined),0.3716
19,C1CCCN(c2nc(C3CC3)no2)CC1,3.376
20,Cc1nc(C2CCCCC2)sc1C(=O)O,-7.894
21,O=C(Nc1cnccn1)[C@H]1COC[C@H]2CN(c3ncc(F)cn3)C[C@H]21,-11.52
22,CC(C)COc1ccccc1CN(C)C(=O)c1cc(=O)[nH]c(=O)[nH]1,-33.98
23,CCn1cc(S(=O)(=O)NC2CCCN(CCCc3ccccc3)C2)cn1 (centres undefined),-6.071
24,O=C(CCc1nccs1)N1CCN(c2ccccc2F)CC1,-6.443
25,CCN1CCC(CNC(=O)C(c2ccccc2F)N(C)C)(N(C)C)CC1 (centres undefined),4.874

row,Compound,Percent Effect [%]
1,Cl.Clc1ccc(-c2ccc(C3CNCCO3)nc2)cc1 (centres undefined),122.6
2,O=C(c1ccco1)N1CCCC2(C1)CN(c1nncs1)CCO2 (centres undefined),86.33
3,CN(Cc1cc(-c2cccnc2)no1)C(=O)c1cccn1C,-14.42
4,O=C(Cc1ccsc1)NCC1OCCc2cn(CC3CC3)nc21 (centres undefined),-4.734
5,O=C(c1cc(COc2ccc3c(c2)OCO3)[nH]n1)N1CCCCO1,18.38
6,Cc1ccc(NC(=O)C2CSCN2C(=O)c2cnn(C)c2)c(C)c1 (centres undefined),-7.721
7,CCc1nc(CCn2cc(-c3nccn3C)nn2)no1,-10.63
8,CCc1ccc(C2CCCN2C(=O)Cc2ccc(NC(C)=O)cc2)o1 (centres undefined),-1.143
9,CN(Cc1ccccc1)C1COC2(CCN(Cc3nccs3)CC2)C1.O=C(O)C(F)(F)F (centres undefined),20.92
10,CCc1noc(C2CCCCN2C(=O)c2ccoc2C)n1 (centres undefined),16.06
11,CN1CCCN(C(=O)c2cnsn2)c2cc(F)ccc21,119.4
12,Fc1ccc(CN2CCOC(Cn3cncn3)C2)c2ncccc12 (centres undefined),-8.547
13,Fc1cccc2[nH]c(CN3CCc4cncnc4C3)nc12,8.027
14,Cc1nnc(N2CCC(CCN(C)C)CC2)c(C#N)c1C,18.81
15,Cc1noc([C@@H]2C[C@H]3OCC[C@H]3N(Cc3ccoc3)C2)n1,14.51
16,Cc1noc(C)c1-c1cccc(CC2CCN(C(=O)CCC(=O)O)C2)n1 (centres undefined),2.064
17,COc1ccccc1C1Cn2c(C)cnc2CN1Cc1c[nH]nc1C (centres undefined),184.6
18,CCOC(=O)c1nc(CN2CCC(NC(=O)C(C)C)CC2)cs1,-9.152
19,Cc1ccc(Sc2ccc(N3CCC(C(=O)O)CC3)nn2)cc1,6.07
20,COc1cc(CN2CC[C@H](NC(C)=O)[C@@H](O)CC2)ccc1F,106.7
21,CC1CCCCN1CCNC(=O)c1ccn(-c2ccc(F)cc2)n1 (centres undefined),4.653
22,O=C(NCc1ccccn1)N(Cc1ccc(F)cc1F)C1CC1,-2.472
23,CCc1ccc(CN2CCN(c3ncc(Cl)cn3)CC2)nc1,-9.614
24,CCOc1ccc(C(F)(F)F)cc1NCc1cc(C)on1,-4.345
